From PubChem
Sampled rows, rich in hits. Any-hit rate of the full collection: about 5.7%.
L3MBTL1 inh – qHTS Assay for the Inhibitors of L3MBTL1; Lethal(3)malignant brain tumor-like protein 1 (Homo sapiens), Q9Y468; AlphaScreen L3MBTL1–H3K9me1 peptide binding; Potency, µM (highest dose often 57.1 µM), inactives show at the highest dose activity, negative = inhibition, usual class: inhibitors; actives 0.66% (n = 230,000); note: potency is the fitted concentration of half-maximal effect; % is set by controls: 0 for no effect and ±100 for the full control effect; nearly all actives have a fitted effect of over 60% in size
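L3MBTL1 50 nM + b-AHA-H3(1-15)K9me1 75 nM, 30 min RT; compound added, 30 min RT; streptavidin donor/Ni-chelate acceptor beads 10 ug/mL each final, 30 min RT dark; AlphaScreen read.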
JMJD2A Tudor – qHTS Assay for Inhibitors of JMJD2A-Tudor Domain; Lysine-specific demethylase 4A (Homo sapiens), O75164; AlphaScreen JMJD2A-Tudor / H3K4me3 peptide binding; Potency, µM (doses to about 114 µM), inactives show at the top dose activity change, negative = inhibition, usual class: inhibitors; actives 4.4% (n = 390,000); AID 504339, 2011; note: potency is the fitted concentration of half-maximal effect; % is set by controls: 0 for no effect and ±100 for the full control effect; nearly all actives have a fitted effect of over 50% in size
Target sequence (O75164 whole entry, looked up, the tested form may be a part): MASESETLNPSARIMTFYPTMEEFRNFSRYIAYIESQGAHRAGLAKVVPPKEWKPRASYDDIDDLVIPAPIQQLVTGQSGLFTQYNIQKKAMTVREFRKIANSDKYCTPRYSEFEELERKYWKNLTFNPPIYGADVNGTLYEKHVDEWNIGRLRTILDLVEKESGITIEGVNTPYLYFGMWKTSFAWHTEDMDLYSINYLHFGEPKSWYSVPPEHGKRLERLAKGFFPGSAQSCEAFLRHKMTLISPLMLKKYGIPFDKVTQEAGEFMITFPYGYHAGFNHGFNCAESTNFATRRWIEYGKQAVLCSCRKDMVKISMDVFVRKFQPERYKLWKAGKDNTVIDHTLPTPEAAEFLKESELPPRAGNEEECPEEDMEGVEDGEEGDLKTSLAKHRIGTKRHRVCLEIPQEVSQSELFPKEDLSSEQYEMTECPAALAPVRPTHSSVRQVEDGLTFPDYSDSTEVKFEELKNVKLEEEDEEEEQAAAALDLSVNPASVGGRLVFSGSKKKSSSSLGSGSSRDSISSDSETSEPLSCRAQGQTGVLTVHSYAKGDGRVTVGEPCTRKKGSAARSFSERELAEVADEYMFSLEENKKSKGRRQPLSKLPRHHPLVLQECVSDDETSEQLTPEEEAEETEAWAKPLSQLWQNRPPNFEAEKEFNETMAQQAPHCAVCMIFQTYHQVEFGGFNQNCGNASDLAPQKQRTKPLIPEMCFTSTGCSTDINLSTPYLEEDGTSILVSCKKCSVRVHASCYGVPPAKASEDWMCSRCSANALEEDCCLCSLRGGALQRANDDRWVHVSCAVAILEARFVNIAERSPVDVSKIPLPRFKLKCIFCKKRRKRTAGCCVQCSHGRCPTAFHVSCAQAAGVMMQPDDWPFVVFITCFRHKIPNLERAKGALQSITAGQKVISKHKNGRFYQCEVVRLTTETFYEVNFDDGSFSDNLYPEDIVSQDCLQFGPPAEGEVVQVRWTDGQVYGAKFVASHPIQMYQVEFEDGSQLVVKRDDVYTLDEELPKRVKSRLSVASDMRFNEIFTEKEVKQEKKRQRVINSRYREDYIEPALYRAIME
HP1b chromo inh – HTS for Inhibitors of HP1-beta Chromodomain Interactions with Methylated Histone Tails | AlphaScreen HP1-beta / biotin-H3K9me3 peptide binding | Potency, µM (doses to about 114 µM), inactives show at the highest dose activity change, negative = inhibition, hits mostly inhibitors | actives 0.56% (n = 390,000); note: potency is the fitted concentration of half-maximal effect; nearly all actives have a fitted effect of over 70% in size
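HP1-beta protein (50 nM final) preincubated 30 min at room temperature with biotinylated H3(1-18)K9me3 peptide (50 nM) in PBS pH 7.4, 0.01% Tween-20, then compound added for 30 min. AlphaScreen streptavidin donor/nickel chelate acceptor beads (10 ug/mL final), 30 min dark, luminescence read.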
BAZ2B block – qHTS Assay for Inhibitors of BAZ2B; Bromodomain adjacent to zinc finger domain protein 2B (Homo sapiens), Q9UIF8; AlphaScreen BAZ2B-H3K14Ac peptide displacement; Potency, µM (titrated, usually from 114 µM), for the others: at the top dose activity change, negative = inhibition, hits mostly inhibitors; actives 4.4% (n = 360,000); AID 504333, 2011; note: potency is the fitted concentration of half-maximal effect; % is set by controls: 0 for no effect and ±100 for the full control effect; nearly all actives have a fitted effect of over 60% in size
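AlphaScreen displacement of biotin-H3(5-23)K14Ac peptide (50 nM final) from BAZ2B (50 nM final) in PBS pH 7.4, 0.01% Tween-20; complex preformed 30 min RT, then compounds (top 110 uM) 30 min RT, beads 20 min dark.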
JMJD2E inh – qHTS Assay for Inhibitors of Human Jumonji Domain Containing 2E (JMJD2E) | JMJD2E catalytic domain, FDH-coupled NADH fluorescence (FDH is formaldehyde dehydrogenase) | actives 1.6% (n = 230,000) | Lysine-specific demethylase 4E (Homo sapiens), B2RXH2 | Potency, µM (series often up to 57.1 µM), without a hit: top-dose activity change, negative = inhibition, hits mostly inhibitors; active = well fitted inhibition curve with a large enough effect, not every such curve was filed as active; inconclusive = small, poorly fitted or top-dose-only effect, or another doubt; inactive = no such curve, though single readings can be large or run the other way;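 note: potency is the fitted concentration of half-maximal effect; 0% = wells with enzyme and -100% = buffer wells without enzyme; nearly all actives have a fitted effect of over 50% in size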
PI5P4K alpha inh – qHTS for Inhibitors of phosphatidylinositol 5-phosphate 4-kinase (PI5P4K); Phosphatidylinositol 5-phosphate 4-kinase type-2 alpha (Homo sapiens), P48426; PI5P4Kalpha enzyme, ADP-Glo luminescence, 60 min; active compounds read low; max response, %; actives 1.2% (n = 330,000); active = max response of -50% or lower; inconclusive = between -30% and -50%; inactive = -30% or higher; note: value at the top dose of about 77 µM; % is set by controls: 0 for no effect and ±100 for the full control effect
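Human PI5P4Kalpha with substrate in 0.038 M HEPES pH 7.4, 0.28 mM EGTA, 0.1% CHAPS, 5% DMSO; reaction started with 5 microM ATP (final), 60 min at room temperature. ADP formed read by ADP-Glo luminescence.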
Active calls of the source: *; ? = inconclusive; . = not tested or not shown; ! = not active in a repeat; [ ] = remark or other dose. Unless noted, calls come from the whole dose curve; as a rule, active = well fitted inhibition curve with a large enough effect; inconclusive = small, poorly fitted or top-dose-only effect; inactive = no such curve, though single readings can be large or run the other way.

SMILES	L3MBTL1 inh	JMJD2A Tudor	HP1b chromo inh	BAZ2B block	JMJD2E inh	PI5P4K alpha inh
O=[N+]([O-])c1ccc(SCCc2ccncc2)cc1	-9.2%	50.1µM*!	?	50.1µM*	3.8%	?
COCCNC(=S)N(CCc1c(C)[nH]c2ccc(OC)cc12)Cc1ccco1	.	?	?	?	.	0.9
CC1CCN(c2ccc(NC(=O)Cc3ccccc3)cc2)CC1	0.6%	-18.1%	34.8%	-4.1%	-8.3%	-0.6
CSCCC(NC(=O)c1ccccc1Cl)C(=O)Nc1ccc(C)c(S(=O)(=O)N2CCOCC2)c1 (stereo unspecified)	11.4%	-24.1%	14.4%	-28.1%	.	7.3
O=[N+]([O-])c1ccc(Cl)c(CN2CCN(c3ncc(Cc4ccccc4)cn3)CC2)c1	.	.	.	.	.	-1.7
COc1cc(/C=C2\SC(N3CCc4ccccc4C3)=NC2=O)cc(OC)c1OC	5.3%	-4.7%	36.5%	-0.9%	-5.9%	0.5
c1ccc(-c2nn[nH]n2)nc1	.	7.08µM*	26.9%	5.62µM*	?	11.0
COC(=O)C1=C(C)N(C)C(=O)/C1=C\c1cccs1	-10.3%	?	?	?	3.6%	.
CN(CC(=O)Nc1ccccc1Br)C(=O)c1ccccc1OCc1ccc(Cl)cc1	.	-15.8%	25.9%	.	.	13.3
O=C(CCCN1C(=O)/C(=C/c2cccc(Br)c2)SC1=S)Nc1ccccn1	-9.7%	?	8.91µM*	?	-3.6%	-1.3
Cc1sc2nc(CN3CCOCC3)nc(N3CCC(C(N)=O)CC3)c2c1C	1.9%	-27.5%[57.1 µM]	53.1%	12.6%	-10.5%	-0.4
O=C(CNC(=O)C(c1ccccc1)c1ccccc1)N/N=C\c1cccc(O)c1	18.4%	-2.8%	31.7%	15.7%	2.3%	0.4
O=C(CSc1nnc(-c2ccc(C(F)(F)F)cn2)o1)Nc1cccc(Cl)c1	-10.9%	-10.0%	20.8%	50.1µM*	7.0%	-1.2
Cc1c(C(=O)NCc2ccc(F)cc2)sc2nc3n(c(=O)c12)CCC3	.	-5.9%	20.4%	-0.1%	.	.
COc1ccc(CNC2CCCc3ccccc32)cc1OC (stereo unspecified)	8.1%	11.2µM*	-5.9%	70.8µM*	?	1.8
CCNC(=O)c1c(NC(=O)c2cc(=O)c3ccc(C)c(C)c3o2)sc2c1CCCC2	.	-18.8%	21.1%	-2.0%	.	.
Cc1ccc(-c2cc(-c3ccco3)c3c(N)c(C(=O)NN)oc3n2)cc1	17.9%	?	-1.4%	?	3.16µM*	?
CCOC(=O)N1CCc2[nH]c3ccc(C)cc3c2C1	-23.1%	?	-34.9%	?	4.5%	5.6
CCCN(CCC)C(=O)CSc1ncccc1C(=O)O	?	89.1µM*	23.2%	-1.5%	-10.3%	3.7
COc1ccc(N2CCN(CCCNC(=O)c3sc4ncccc4c3-n3cccc3)CC2)cc1	.	39.8µM*	-27.4%[57 µM]	35.5µM*	.	.
COc1ccc(O)c(-c2cc(-c3ccccc3Cl)[nH]n2)c1	-1.8%	?	-1.3%	?	.	25.2
COc1cc(C(CCN2CCCCC2)c2c(OC)cc(OC)c3c(C)cc(=O)oc23)cc(OC)c1OC (stereo unspecified)	.	-20.4%	14.4%	-13.2%	-2.9%	-0.3
Cc1ccc(NC(=O)c2cc(S(=O)(=O)N3CCOCC3)c(Br)s2)cc1	-1.4%	-25.4%	12.7%	-22.5%	6.8%	-8.3
COC(=O)/C(=C/c1c[nH]c2ccccc12)NC(C)=O	-5.0%	1.3%	26.5%	-1.9%	20µM*	-1.9
Cc1nn(-c2ccc(C(=O)O)cc2)c(N)c1-c1ccccc1	-5.7%	-3.4%[11.4 µM]	45.2%	-11.0%	1.3%	-3.7
SMILES	L3MBTL1 inh	JMJD2A Tudor	HP1b chromo inh	BAZ2B block	JMJD2E inh	PI5P4K alpha inh
O=C(CSc1nc(-c2cccc(Cl)c2)nc2cc(=O)[nH]n12)Nc1ccccc1	.	?	-0.6%	56.2µM*	.	.
Cc1ccc(C(=O)CNc2ccc(Cl)cc2)cc1	.	-23.4%	16.6%	?	-0.9%	-2.8
COc1ccc(NC(=O)CSc2nncc3ccccc23)cc1	13.3%	-14.3%	53.7%	3.3%	1.4%	2.9
O=S1(=O)CC(N2CCCCC2)CN1Cc1ccccc1 (stereo unspecified)	.	.	.	.	.	2.3
COc1ccc2oc(=O)cc(CN3CCN(C(=O)c4ccccc4Br)CC3)c2c1	.	-8.2%	27.9%	-15.8%	.	.
CCc1ccc(OCC(O)CN2CCCC2)cc1 (stereo unspecified)	-9.1%	-2.7%	38.4%	-2.4%	.	-0.6
C/C(=N\N(c1ccccc1)c1ccccc1)c1ccc(N)cc1	.	22.4µM*	?	.	.	15.9
CC(NC1=CC(=O)c2cccnc2C1=O)C(O)c1ccccc1 (stereo unspecified)	.	56.2µM*	-17.5%	.	.	4.6
COc1cc(OC)cc(-c2nc3ccccc3c(=O)n2OC(=O)c2ccccc2C)c1	0.7%	-11.2%	21.6%	-38.0%	-8.2%	0.5
CC(C)c1ccc(OCCCN2CCCC2)cc1	.	56.2µM*	-26.4%	56.2µM*	.	7.4
Cn1ncc(Cl)c1C(=O)N/N=C/c1ccccn1	-15.6%	?	22.0%	22.4µM*	-2.0%	-6.0
Cc1nc(C(=O)O)cc2c1[nH]c1ccccc12	-10.0%	79.4µM*	67.0%	50.1µM*	.	-4.4
COc1ccc(CN(C(=O)c2ccc(-c3ccccc3)[nH]2)C(C(=O)NC(C)(C)C)c2ccncc2)cc1 (stereo unspecified)	.	39.8µM*	-10.3%	?	3.0%	11.9
Cc1cc(O)c2c(c1)C(=O)[C@@]13Oc4c5c(c(O)c6c(O)cc(C)cc46)C(=O)C[C@H](O)[C@H]5[C@@H]1[C@@H](O)CC(=O)C3=C2O	.	15.8µM*	-19.5%	.	.	?
CC(=O)N1/C(=C/c2ccc(N(C)C)cc2)C(=O)c2ccccc21	.	17.8µM*	22.4µM*	10µM*	-3.8%	-8.2
O=C(c1ccccc1)C1C(=O)c2ccccc2C1=O	-10.1%	-23.6%	32.4%	-35.0%	-8.7%	-9.2
COc1ccccc1C=NN=C(NN=Cc1ccccc1OC)NN=Cc1ccccc1OC	.	?	79.4µM*	.	.	9.2
COc1ccc(C2C3=C(CC(C)(C)CC3=O)Oc3ncn(Cc4ccco4)c(=N)c32)cc1 (stereo unspecified)	-6.3%	?	23.9%	50.1µM*	-0.4%	.
COc1ccc(-n2c(C(C)n3nc(C)c([N+](=O)[O-])c3C)n[nH]c2=S)cc1 (stereo unspecified)	5.9%	12.6µM*	39.9%	-5.2%	8.4%	-0.7
COc1cc(C)c(CN2CCC(Cc3ccccc3)CC2)cc1C	1.7%	28.2µM*	-18.6%	56.2µM*	.	-5.3
COC(=O)CCCC(=O)N1CCCC(N(C)CCc2ccccc2)C1 (stereo unspecified)	0.9%	-10.5%	12.7%	-32.0%	.	-0.7
